# From PubChem BioAssay
# KCNQ2 block – blocks the rat KCNQ2 potassium channel. O88943. CHO-K1 KCNQ2, FluxOR thallium flux, 20 min; active compounds read low. B-score at 10 µM. hit rate 1.1% among 310,000;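 active means fluorescence ratio B-score at most minus 3 library SDs, with starting brightness B-score within 2 library SDs, cut at about -5.5 in these data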
# KCNQ2 pot – KCNQ2 (rat) channel potentiation; O88943; CHO-K1 KCNQ2, FluxOR thallium flux fluorescence; active compounds read high; B-score at 10 µM; hit rate 0.54% among 310,000;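 active means fluorescence ratio B-score at least 3 SD of library B-scores, with initial fluorescence B-score within 3 of them, cut at about 5.3 in these data; same plate scores as AID 2156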;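 further: B-score of peak minus minimum over baseline fluorescence ratio after K+ and Tl+ stimulus; positive B-score means potentiation of KCNQ2 with more thallium influx and brighter signal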
# * hit, by the source's call; i = inactive; / = no result given. Shown are actives, neighbours in structure and some others; about 1.6% of the full set was active somewhere.
SMILES,KCNQ2 block,KCNQ2 pot
C=CCn1c(CNS(=O)(=O)c2ccc(Br)cc2)n[nH]c1=S,i,/
COc1ccc(C)cc1NC(=O)CN1C(=O)COc2ccc(S(=O)(=O)N3CCOCC3)cc21,i,/
Cc1ccc(NC(=O)CC(N)=S)cc1,i,/
CCOC(=O)C1CCCN(CC(=O)NC2=Nc3ccccc3N=C(C)C2c2ccccc2)C1 (centres undefined),i,/
O=C(NCC(c1ccco1)N1CCc2ccccc2C1)c1ccccc1 (centres undefined),i,/
CCN(c1ccccc1)S(=O)(=O)c1cc(C(=O)Nc2cccc(Cl)c2)ccc1F,-8.1*,-8.1
Cc1nc2c(-c3ccc(F)cc3)c(C)nn2c(C)c1CCC(=O)N1CCC(Cc2ccccc2)CC1,-6.1*,-6.1
COc1ccc(N2CCN(C(=O)CCC(=O)N3Cc4ccccc4Oc4ncccc43)CC2)cc1,i,0.04
C[C@H](NC(=O)C1CC(=O)N(c2ccc3c(c2)OCCO3)C1)C(=O)NCc1ccco1 (some centres undefined),i,0.01
Cc1ncc(C[n+]2csc(CCOC(=O)CC34CC5CC(CC(C5)C3)C4)c2C)c(N)n1,i,/
COc1ccc(/C=C2/SC(=S)N(NS(=O)(=O)c3ccc(C)cc3)C2=O)cc1,i,5.1
Cc1ccc(SC(=O)c2c([N+](=O)[O-])c(C)nn2C)cc1,-5.9*,-5.9
CCOCCCN(C(=O)CNC(=O)c1ccco1)C(C(=O)NC1CCCC1)c1cccc(OC)c1 (centres undefined),i,1
CC1CCN(S(=O)(=O)c2ccc(NC(=O)CN3C(=O)NC(C)(c4ccccc4)C3=O)cc2)CC1 (centres undefined),i,0.96
O=C(CCSCc1ccccc1F)N1CCN(c2ccccn2)CC1,i,/
CCC(Sc1nnnn1-c1ccccc1)C(=O)NC(C)c1ccccc1 (centres undefined),i,/
Cc1cc(C)c2nc(NCCCNC(=S)NCCCN(C)C)c(C#N)cc2c1,-7.3*,-7.3
O=C(N/N=C/c1cccc([N+](=O)[O-])c1O)c1cccs1,i,6*
CNC(=S)N/N=C/C1=CCC2CC1C2(C)C (centres undefined),i,1.4
CC(=O)Oc1ccc(N(c2ccccc2)S(=O)(=O)c2ccc(C)cc2)cc1,i,0.14
Cc1ccc2cc(C#N)c(NCCNC(=S)NCCCN(C)C)nc2c1C,i,/
COc1ccc(S(=O)(=O)N2CCCCCC2)cc1C(=O)N(C)Cc1ccc(C)cc1,i,/
CN(C)c1ccnc(NCc2ccccc2)c1C#N,i,0.98
CCOc1ccc(C(=O)Nc2cc(C)on2)cc1OCC,i,0.02
CCc1nc(-n2[nH]c(=O)c3ccccc3c2=O)c2c3c(sc2n1)CCCC3,i,/
SMILES,KCNQ2 block,KCNQ2 pot
O=C1CC(N2CCN(Cc3ccccc3)CC2)C(=O)N1CCc1ccccc1 (centres undefined),i,0.92
COc1ccccc1NC(=O)Nc1nc(CC(=O)N2CCN(c3ccccc3F)CC2)cs1,i,/
COc1cccc(NC(=O)c2nc(SC)ncc2Cl)c1,i,0.34
COc1ccc(S(=O)(=O)N2CCC(C(=O)NC3CC3)CC2)cc1OC,i,1.7
Cc1cc(NC(=O)C(C)SCC(=O)OC(C)C(=O)Nc2ccc(F)cc2Cl)no1 (centres undefined),i,/
O=C(Nc1ccccc1F)C(=Cc1sc(N2CCOCC2)nc1-c1ccccc1)C(=O)Nc1ccccc1F,-6.5*,-6.5
CCOC(=O)C(C)(C)N(Cc1ccccc1C)S(=O)(=O)c1ccc(Cl)c([N+](=O)[O-])c1,-7.2*,-7.2
Cc1cc(C)c2[nH]c(O)c(N=NC3=NC(=O)CS3)c2c1,i,0.94
CCn1c(NCc2c[nH]c3ccccc23)nc2ccccc21,-6.5*,-6.5
CCOC(=O)c1ccc(NC(=O)c2cc3c(s2)CCC3)cc1,i,2
COc1ccccc1Nc1ncnc2c1c(C)c(C)n2CCO,i,0.99
COc1ccccc1N1CCN(C(=O)c2oc3ccc(Br)cc3c2C)CC1,i,/
O=C(c1cccc([N+](=O)[O-])c1)N1CCCC(C(=O)N2CCN(c3ccccc3)CC2)C1 (centres undefined),i,1.4
O=c1c2ccccc2nc(SCc2cccc(F)c2)n1Cc1ccco1,-6.2*,-6.2
COc1ccc(S(=O)(=O)N2CCCCCC2)cc1C(=O)OCc1cccc(OC)c1OC,i,/
CCOC(=O)c1c(S(=O)(=O)NCC(=O)Nc2cc(C)ccc2OC)c(C)n(C)c1C,i,/
O=C(c1cccs1)N1CCN(c2nnc(-c3ccccc3)c3ccccc23)CC1,-5.9*,-5.9
COc1cccc(/C=N/NC(=O)CNC(=O)COc2ccccc2)c1O,i,1.2
CCCNC(=O)c1ccccc1NC(=O)c1ccccc1N(C)S(=O)(=O)c1ccccc1,i,/
Clc1ccc(SCc2cn3ccsc3n2)cc1,i,/
C=CCNC(=S)Nc1sc2c(c1C(=O)OCC)CCN(C(=O)OCC)C2,i,/
CCC1(CC)NC(=O)N(CC(=O)OC(C)C(=O)Nc2ccc(NC(C)=O)cc2)C1=O (centres undefined),i,1.7
O=C(/C=C/c1cccs1)N1CCC2(CC1)Oc1ccc(Cl)cc1C(=O)C21CC(c2cccnc2)=NO1 (centres undefined),-6.8*,-6.8
Oc1ccc(NCc2cccc(OCc3ccc(F)cc3)c2)cc1,-5.8*,-5.8
Cc1ccccc1Nc1nc(N)nc(CSCC(=O)Nc2cccc(Br)c2)n1,i,27*
SMILES,KCNQ2 block,KCNQ2 pot
O=C(c1cccc(C(F)(F)F)c1)C1CCCN(C(=O)/C=C/c2cnc[nH]2)C1 (centres undefined),i,0.08
COc1ccc(C(=O)N2CCCC(CCC(=O)NCc3ccccc3F)C2)c(OC)n1 (centres undefined),i,/
O=C(N/N=C/c1ccccn1)c1cc(-c2ccc(Br)cc2)nc2ccccc12,i,4.8
O=C(COC(=O)c1c(Cl)cccc1Cl)Nc1cc(Cl)ccc1Oc1ccccc1,i,/
COc1ccccc1NC(=O)c1ccc2nc(-c3ccccc3)c(-c3ccccc3)nc2c1,-7.1*,-7.1
COc1cc(NC2=Nc3cccc4cccc2c34)cc(OC)c1OC,-6*,-6
Cc1nc2ccccc2n1C1CCN(C(=O)Nc2ccccc2)CC1,i,1.1
Cc1sc(NC(=O)C2CSC3(C)CCC(=O)N23)nc1-c1ccccc1 (centres undefined),-6.9*,-6.9
CCc1ccc(NC(=O)CSCc2nc(N)nc(Nc3ccccc3CC)n2)cc1,i,15*
COc1ccccc1C(=O)Nn1c(C2CCC2)nc2ccccc2c1=O,i,/
COc1cc(C(=O)NNC(=S)Nc2ccc(S(N)(=O)=O)cc2)cc(OC)c1OC,-6.1*,-6.1
N#CCC(=O)Nc1ccc(C(=O)N2CCN(c3ccccn3)CC2)cc1,i,/
Cc1noc(C)c1COc1cccc(C(=O)OCC(=O)NCCN2C(=O)CSC2=O)c1,i,8.3*
CCOC(=O)N1CCN(C(=O)c2cc3cc(OC)c(OC)cc3[nH]2)CC1,i,/
CC(C)C[C@H](NC(=O)N1CC(=O)Nc2ccccc21)C(=O)N[C@@H](Cc1ccccc1)C(=O)O,i,/
CC(C)(C)c1cc(C(=O)NNc2cc(C(F)(F)F)ccc2Cl)n(Cc2ccccc2)n1,i,/
COc1ccc(Nc2ncnc3ccccc23)cc1,i,2.4
CC1=NN(C(=O)c2csc(C)c2)C(O)(C(F)(F)F)C1 (centres undefined),i,2.9
Cc1ccc(S(=O)(=O)N(CC(=O)NCc2ccco2)Cc2ccc(F)cc2)cc1,-7.3*,-7.3
Cc1nn(-c2ccccc2)c2c1C(c1ccc([N+](=O)[O-])cc1)N1C(=N2)C(=O)Nc2ccccc21 (centres undefined),i,3.6
CC(=O)N(CCC(c1ccco1)C(C)C)Cc1ccc(Cl)cc1 (centres undefined),i,/
